This is part of a sample that, as a whole, favours compounds with a hit. Of some 83,000 tested, about 20% had one in any assay.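 The test compound was applied at a single concentration to cells in 96-well plates for 48 hours, and percent growth was recorded.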 Values without a mark were called inactive. Calls of active or inactive are those of the source. Rule for the calls: active = growth percent below 10; inactive = the rest.
Assays:
Assay in all cases: NCI-60 one-dose screen, 48 h (100 = growth as untreated, 0 = no growth, -100 = all killed)
Conditions in all cases: 10 µM unless noted
NCI-H23 lung = test system: NCI-H23 lung
NCI-H226 lung = test system: NCI-H226 lung
NCI-H322M lung = test system: NCI-H322M lung
HOP-62 NSCLC = test system: HOP-62 NSCLC
NCI-H460 lung = test system: NCI-H460 lung
HOP-92 NSCLC = test system: HOP-92 NSCLC
NCI-H522 lung = test system: NCI-H522 lung
A549/ATCC NSCLC = test system: A549/ATCC NSCLC
786-0 renal = test system: 786-0 renal
COLO 205 colon = test system: COLO 205 colon

| Structure (SMILES) | growth (NCI-H23 lung) | growth (NCI-H226 lung) | growth (NCI-H322M lung) | growth (HOP-62 NSCLC) | growth (NCI-H460 lung) | growth (HOP-92 NSCLC) | growth (NCI-H522 lung) | growth (A549/ATCC NSCLC) | growth (786-0 renal) | growth (COLO 205 colon) |
| --- | --- | --- | --- | --- | --- | --- | --- | --- | --- | --- |
| CCC(C)C1NC(=O)c2nc(oc2-c2ccccc2)-c2csc(n2)-c2csc(n2)-c2nc(oc2C)-c2coc(n2)CNC(=O)C(C(C)CC)NC1=O (stereo not given) | -68.2% (active) | -55.8% (active) | -98.9% (active) | -57% (active) | -81.4% (active) | -83.3% (active) | -74.7% (active) | -76.6% (active) | -73.1% (active) | -77.3% (active) |
| Cc1[nH]n(C(=O)c2ccncc2)c(=O)c1N=Nc1ccc(O)c(C(=O)O)c1 | 106% | 86.3% | 91.3% | -3.17% (active) | 114% | 62.7% | 104% | 21.9% |  | 113% |
| COc1ccc2nc(C)cc(Nc3ccccc3O)c2c1 | 100% | 0.475% (active) | 59.9% | -61.9% (active) | 20.6% | -23.7% (active) | 47.3% | 3.25% (active) | -67% (active) | 89.9% |
| O=C(N=Nc1c(Cl)c(O)c2ccccc2c1O)C(=O)Nc1cccc(C(F)(F)F)c1 | 71.5% | 88.5% | 63.4% | 47.9% | 79.8% | 79.2% | 8.55% (active) | 87.1% | 90.3% | 47.3% |
| Oc1ccc(-c2cnc(-c3ccccc3)[nH]2)c(O)c1 | 108% | 86.2% | 94.9% | -12.1% (active) | 110% | 58.7% | 99.8% | 24.8% |  | 117% |
| COc1ccccc1NC(=O)OCC12COCN1COC2 | 100% | 99% | 107% | 104% | 104% | 105% | 100% | 92.9% | 103% | 108% |
| COC1=CC(c2ccc[nH]2)=N/C1=C\c1[nH]c(C)c(C(=O)CCCCCCCCC(=O)O[C@H]2CC[C@H]3C4CCc5cc(O)ccc5C4CC[C@]23C)c1C (stereo not given in full) | 40.3% | 24.9% | 51.5% | 50.7% | 14.9% | -14.6% (active) | 15% | 4.12% (active) | 19.9% | 18.5% |
| COc1ccc(NC(=O)C2c3ccccc3C(=O)N(CC(C)C)C2c2cccs2)cc1 (stereo not given) | 95.2% | 92.7% | 110% | 90.1% | 94.3% | 94.1% | 92.3% | 89.5% | 98.8% | 105% |
| COc1c(-c2cc(-c3ccc(C)o3)[nH]c(=O)n2)c(O)cc2occc12 | 68.8% | 67.3% | 90.7% | 52.1% | 44.4% | 67.3% | 36.1% | 47.1% | 93.9% | 104% |
| c1ccc(C2=Nc3ccccc3SC2)cc1 | 93.5% | 108% | 98.2% | 113% | 99.3% | 62.1% | 99.6% | 96.5% | 117% | 114% |
| COc1cc(C2C=C(C)N=C3SC=NN32)cc(OC)c1OC (stereo not given) | 100% | 108% | 112% | 102% | 108% | 91.4% | 104% | 101% | 112% | 115% |
| O=C1OC(c2ccc(-c3ccccc3)cc2)=C/C1=C/c1c(Cl)cccc1Cl | 94.7% | 84.1% | 85.7% | 76% | 99.4% | 59% | 89.3% | 11% |  | 103% |
| COCCCNCC(=O)Nc1c(C)cccc1C | 110% | 106% | 139% | 107% | 116% | 103% | 112% | 96.7% | 93.8% | 109% |
| O=C(Nc1ccc2ncnc(Nc3ccc(F)c(Cl)c3)c2c1)c1cccs1 | 81.6% | 58.1% | 19.3% | 72.7% | 39.6% | 38% | 31.4% | 43.3% | 14.8% | 106% |
| COc1cc(NC(C)CCCN)c2ncccc2c1Oc1ccc(Cl)cc1 (stereo not given) | 87.4% | 75% | 64.5% | 77.7% | 83.8% | 43.4% | 87.9% | 87.9% | 67.3% | 6.98% (active) |
| CS(=O)(=O)Nc1cc(-c2cc3ncc(C#N)c(Nc4ccc(Oc5ccccc5)c(Cl)c4)c3s2)cnc1Cl | 56.6% | 64.3% | 26.9% | 54.8% | 21.7% | 45.6% | 32.4% | 55.2% |  | 66.9% |
| COc1cc(OC)cc(-c2n/c(=C\c3c(O)[nH]c4ccc(Cl)cc34)cc3c2=Nc2ccccc2-3)c1 | 34% | 84.3% | 93.2% | 72.5% | 43.3% | 92.6% | 60.7% | 58.5% | 39.3% | 90.5% |
| Cc1cc(C)c2c(NC(=O)Nc3ccc(Cl)c(Cl)c3)n[nH]c2n1 | 101% | 108% | 91.3% | 105% | 106% | 117% | 92.6% | 101% |  | 106% |
| C=C1NC(=O)C(C(C)CC)NC(=O)C2CSCC(NC(=O)CCC(=O)O)C(=O)NC(Cc3ccccc3)C(=O)NC(C)C(=O)NC(CC(C)CC)C(=O)NC(C(=O)NC(Cc3ccccc3)C(=O)N3CCCC3C(=O)N2)C(C)OC(=O)C(CO)NC(=O)C(C(O)COC)N(C)C(=O)C(C(C)C)NC(=O)C(CC(C)CC)NC1=O (stereo not given) | 38.6% [6 µM] | 56.8% [6 µM] | 39.8% [6 µM] | 17.3% [6 µM] | -4.11% [6 µM] (active) | 42% [6 µM] | -19.3% [6 µM] (active) | 10.9% [6 µM] |  | -44.7% [6 µM] (active) |
| COc1ccc(-c2nc(-c3cc(OC)cc(OC)c3)[nH]c2-c2ccc(OC)cc2)cc1 | 39.1% | 48.7% | 60.6% | 91.8% | 48% | 23.7% | 20.9% | 46.7% | 63.8% | 34.2% |
| CC1(C)CC[C@]2(C(=O)N3CCNCC3)CC[C@]3(C)C(=CC[C@@H]4[C@@]5(C)CCC(=O)C(C)(C)[C@@H]5CC[C@]43C)[C@@H]2C1 | 103% | 99.4% | 108% | 97.3% | 109% | 109% | 94.5% | 102% | 102% | 105% |

| Structure (SMILES) | growth (NCI-H23 lung) | growth (NCI-H226 lung) | growth (NCI-H322M lung) | growth (HOP-62 NSCLC) | growth (NCI-H460 lung) | growth (HOP-92 NSCLC) | growth (NCI-H522 lung) | growth (A549/ATCC NSCLC) | growth (786-0 renal) | growth (COLO 205 colon) |
| --- | --- | --- | --- | --- | --- | --- | --- | --- | --- | --- |
| CC(C)(C)CC(C)(C)NCc1cc(C(C)(C)C)cc(CNC(C)(C)CC(C)(C)C)c1O | 38.7% | 72.7% | 83.3% | 69.4% | 50.8% | -1.38% (active) | 8.73% (active) | 67.6% | 71.1% | 0.858% (active) |
| CN1CCN(Cc2ccc(NC(=O)c3cncc(C#Cc4ncc5cnccn45)c3)cc2C(F)(F)F)CC1 | 34.3% | -7.4% (active) | 60.4% | 33.7% | 52.6% | 11.2% | 58.3% | 74.2% | 71.5% | 17% |
| O=C(Nc1ccc(Cl)c(C(F)(F)F)c1)c1ccc(Nc2ccc(Cl)nn2)cc1 | 48.4% | 84.2% | 92.9% | 86.1% | 74% |  | 62% | 44.3% | 50.9% | 81.6% |
| COc1ccc(C(=O)C(CN(C)C)c2ccccc2)cc1 (stereo not given) | 13.2% | 71.5% | 96% | 83.6% | 47.7% |  | -73.9% (active) | 72.6% | -36.2% (active) | 22.8% |
| CCSc1ccc([C@@H]2[C@@H](N)C(=O)N2c2cc(OC)c(OC)c(OC)c2)cc1 | 35.9% | 59.4% | 45.7% | 41.8% | 12.2% |  | 18.7% | 30.5% | 31.7% | -5.46% (active) |
| O=C(CS)OCC(COC(=O)CS)(COC(=O)CS)COC(=O)CS | 85% | 98.1% | 58.3% | 105% | 75.2% |  | 76.4% | 93.9% | 103% | 105% |
| COc1ccc2c(c1)CCCC21C(=O)Nc2ccccc21 (stereo not given) | 101% | 102% | 91.6% | 96.5% | 115% |  | 83.2% | 95.2% | 99.3% | 108% |
| C#CC[C@@H]1C[C@]2(C)[C@H]3CC=C4[C@H]5CC(C)(C)CC[C@]5(C(=O)NCCCCN)CC[C@@]4(C)[C@]3(C)CC[C@H]2C(C)(C)[C@H]1OC(C)=O | 78.9% | 90.3% | 36% | 92.2% | -27.6% (active) |  | 70.1% | 27.8% | 6.69% (active) | -49.7% (active) |
| O=C(Cc1ccc(Nc2ccnc(C(F)(F)F)c2)cc1)N/N=C/c1ccccc1O | 37.7% | 51.4% | 32% | -9.42% (active) | 3.37% (active) |  | 22.5% | 36.2% | 6.73% (active) | 14% |
| CC(C)c1ccc(Cn2ccc3c4c(N)nc(NC5CC5)nc4ccc32)cc1 | -71.3% (active) | -73.3% (active) | -93.2% (active) | -74.8% (active) | -84.2% (active) |  | -81.8% (active) | -80.9% (active) | -91.6% (active) | -78% (active) |
| CCN(CC)c1ccc2nc3c4ccccc4c(=O)cc-3n(-c3ccccc3)c2c1 | -3.45% (active) | 5.4% (active) | -23.5% (active) | 9.84% (active) | -41.5% (active) |  | -8.95% (active) | 11.6% | 4.36% (active) | -55.1% (active) |
| COc1ccc(NC(=O)/C=C/c2ccc(NC(=O)N3CCCC3)cc2)cn1 | 105% | 96.6% | 106% | 104% | 105% |  | 95.9% | 100% | 109% | 112% |
| NC(N)=N/N=C\c1cccc(OCc2ccccc2)c1 | 79.5% | 86.2% | 91.7% | 79.6% | 95.3% |  | 61.8% | 87.9% | 79.6% | -70.9% (active) |
| CCN(CC)CCNc1c(C)cc(CO)c(Cl)c1C |  | -23.6% (active) | 110% | 113% | 98.9% | 109% | 104% | 84.5% | 103% | 85.2% |
| CC(C)CC(NC(=O)C(CCCN=C(N)N)NC(=O)OCc1ccccc1)C(=O)NC(CNC(=O)/C=C/c1ccccc1)C(C)C (stereo not given) | 109% | 100% | 104% | 107% | 108% |  | 98.7% | 108% | 101% | 117% |
| COc1ccc(-c2nsc3c2NC(=O)CC3c2ccc3c(c2)OCO3)cc1 (stereo not given) | 35.1% | 68.4% | 43.9% | 31.2% | 19.1% |  | -30.1% (active) | 26.6% | 57.5% | -14.4% (active) |
| COc1cc2nccc(Oc3ccc(NC(=O)C4(C(=O)Nc5ccc(F)cc5)CC4)cc3)c2cc1OC(=O)c1ccc(N)cc1 | 37.8% | 55.7% | 43% | 11.7% | 24.7% |  | 21.4% | 33.6% | -17.4% (active) | -36.5% (active) |
| CC(=O)OC1Oc2ccccc2-c2oc3nc(=N)n(C)c-3cc21 (stereo not given) | 103% | 117% | 123% | 91.9% | 112% |  | 98.1% | 119% | 103% | 119% |
| O=[N+]([O-])c1ccccc1CN1CCCCC1 | 92.8% | 112% | 106% | 107% | 116% |  | 110% | 106% | 111% | 111% |
| CCCCn1c(-c2ccc(F)cc2)nc2cc(OC)c(OC)cc2c1=O | 101% | 93.8% | 78% | -11.2% (active) | 112% |  | 93.7% | 19.7% |  | 121% |
